For one experiment, the target named is CD1E. Briefly: pooled miR-30 sensor sort-seq; sequence = guide strand. As to conditions: shRNA.
TGTTCTTATTTGAACTCTGTTT registered a sensor-assay potency score (higher = more potent) of -0.835.

For the sequence TTTTTCAGCTCCTGCTTGCTGA, the sensor-assay potency score (higher = more potent) is -0.242.

Turning to TCTACAGCCAGCTAATATCTGG, the sensor-assay potency score (higher = more potent) was -0.694.

With TAGGATTGTAGAGCCTGGGGAG, the sensor-assay potency score (higher = more potent) was -0.471.

TTCCTTAATATCTAGGTAGCGA yielded a sensor-assay potency score (higher = more potent) of -0.491.

Take TAGGTAGCGATTGAGCACTTTA: the sensor-assay potency score (higher = more potent) is -0.754.

AACTACAACCAATATGACCAGG came in with a sensor-assay potency score (higher = more potent) of -0.902.

The sequence ATATCCACCATGTCTCGTCAGC showed a sensor-assay potency score (higher = more potent) of -0.905.

In turn, TAAGTTTTTCAGCTCCTGCTTG displayed a sensor-assay potency score (higher = more potent) of -0.417.

On to AATATCTGGATCTCGAAGGGGT, for which the sensor-assay potency score (higher = more potent) was determined as 0.0216.

Sequence TATTTCCTTAATATCTAGGTAG showed a sensor-assay potency score (higher = more potent) of -0.111.

TATCTGGATAAAACTATGGAAG returned a sensor-assay potency score (higher = more potent) of -1.28.

As for TAATATCTGGATCTCGAAGGGG, the sensor-assay potency score (higher = more potent) is -0.509.

Sequence TAGACTGCTGTGTTTCACCCGA registered a sensor-assay potency score (higher = more potent) of -0.381.

For TTAACCGTGAGTCAACTACAAC, the sensor-assay potency score (higher = more potent) was -1.49.

On to TGTCTCGTCAGCATTAGGCAGG, for which the sensor-assay potency score (higher = more potent) was -0.59.

Take TTCCACTTCTTCAATACTCTGT: the sensor-assay potency score (higher = more potent) came to 0.573.

For the sequence TATAACTGGAACAGTGACTGTA, the sensor-assay potency score (higher = more potent) is 0.739.

As to TTTTGATCCACGATACTTGTGC, the sensor-assay potency score (higher = more potent) worked out at 0.208.

The sequence TATTTAAGAAGATTTGTGGGGC came in with a sensor-assay potency score (higher = more potent) of 0.193.

ATAACTGGAACAGTGACTGTAA gave a sensor-assay potency score (higher = more potent) of 0.29.

For the next experiment, the target named is CD27. The description is as above. As to conditions: shRNA.
Sequence TTGGAAGAGGATCACACTCGGT had a sensor-assay potency score (higher = more potent) of -0.746.

With TATATTTCCTTCGTTGATGGAG, the sensor-assay potency score (higher = more potent) is -0.211.

In turn, TGTAACGACAAGGCTCTGCAGG returned a sensor-assay potency score (higher = more potent) of -0.28.

Sequence TTTGATCTATATTTCCTTCGTT gave a sensor-assay potency score (higher = more potent) of 0.393.

As to TTTCGCAGCAGGAAGTGTGTTT, the sensor-assay potency score (higher = more potent) was 0.0361.

For ATGCGAATAAAATCGGAGCTGC, the sensor-assay potency score (higher = more potent) was -0.25.

The sequence TAGCATGTGGGTCTTTCGCAGC came in with a sensor-assay potency score (higher = more potent) of -0.998.

Take TGGAAGAGGATCACACTCGGTG: the sensor-assay potency score (higher = more potent) is -0.658.

As to TTCTATGCTGGTCACAGTCCTT, the sensor-assay potency score (higher = more potent) is -1.06.

In turn, TTGTTTGATCTATATTTCCTTC showed a sensor-assay potency score (higher = more potent) of -0.475.

TGAAAACAAGGAACATTCCAGA had a sensor-assay potency score (higher = more potent) of -0.449.

The sequence TTTGTTTGATCTATATTTCCTT displayed a sensor-assay potency score (higher = more potent) of 0.303.

In the case of TGCAAGGATCACACTGAGCAGC, the sensor-assay potency score (higher = more potent) is -1.06.

The sequence TCACACTCGGTGCACTCCTTGT came in with a sensor-assay potency score (higher = more potent) of -1.13.

TCACACTGAGCAGCCTTTCTAT: the sensor-assay potency score (higher = more potent) was -1.13.

Sequence TCTATGCTGGTCACAGTCCTTC displayed a sensor-assay potency score (higher = more potent) of -0.827.

Turning to TCTGGCAGCACAGCTTTCCCTG, the sensor-assay potency score (higher = more potent) is -1.15.

With AAAACAAGGAACATTCCAGAGA, the sensor-assay potency score (higher = more potent) is -0.821.

The record behind these values is the OligoGym collection.
Note: reference of the scale not given here.
